The test relates to VDR homodimer (NR concentration 270 nM). Kind of test: PBM binding z-score (relative to random genomic background probes); higher = stronger binding; sequences stand for … in GC…GCGATTGACAGCGTAGAATGAAGG
The procedure, abridged:
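For binding z-scores, the reference was random background probes on custom Agilent 4×180K protein-binding microarrays. These arrays were incubated 1 h with ligand-free nuclear receptor dimers in PBS pH 7.4, 2% milk, 0.02% Triton X-100, 1 mM DTT, 0.2 mg/mL BSA and 0.4 mg/ml salmon testes DNA. Fluorescence was scanned after antibody detection of each partner (one per run) and regression-normalized.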
With TTACGAAGGTGAAGGTCGTTGATCCCTCTGTAGA, the PBM binding z-score amounted to 0.942. Consider TAGTCTAGGTCATTCAGGGGCCAGTATAGAAAGC, for which the PBM binding z-score is 1.88. The sequence GCTTGTAGATCAAGGTTAAGAAAGACTAAGCTAA came in with a PBM binding z-score of -0.377.

As for GCTGCTAGGTCAGGTGGGTCAGCTAACGGGTACG, the PBM binding z-score stood at 0.861. Turning to GATACAGGGTCAAGGCTAGAGTACGCGTATTGAT, the PBM binding z-score was found to be 2.36. Regarding AACGAAAGGTCGAGGTGAGTATAGAGAAAGGGAA, the PBM binding z-score was 0.21. AATACAGGGTAATCGTAGGCCAGAGTACGCACAG: the PBM binding z-score worked out at 0.508. The value for TCGAGTAGGTTAGTAGGGGCATTCAGCCAACATA was 0.677; that for CCTGCTAGGGCATGGTCAGCTAATCTACAGTATG was -0.585.

Take ACAGACAGGTGAGTGAAAGTAACTCAGCTGGACG: the PBM binding z-score is -0.536. Take CCTCGGAGGACAGAAGGTCAGGGCTGTCCGCTTT: the PBM binding z-score is 0.107. In turn, CGTCCAAGGTCAATGCTAGTTCAGTGAAAGCATT showed a PBM binding z-score of 3.28. For ATCTCTAGGTAAGCCTCAGTTCAGTGAAGAACGC the value was 1.21; for TCGAGTAGGTTAGTCGGGGCATTCAACCAACATA, 0.466; for CGAACTAGGACAAGGACAGTGAATCTCCGCACGC, 0.0217. Turning to CGTCCAAGGTCAGAGAGGTCAGTGAGTGCCGAGT, the PBM binding z-score came out at 6.07. Regarding ACAGACAGGTGCGTGAAGGTAACTCAGCTGGACG, the PBM binding z-score is -0.569. With GCTCGGAGGACCAGGTCAGAGCTTTGTCCGTAGA, the PBM binding z-score was -0.425. For GTACCAAGGTGAATAGGTCGTTGCTGAGTAGGCG the value was -0.166. The sequence TAGCCTAGGTCAAATCGGGCCAGTATACGCTATA returned a PBM binding z-score of 0.378. With ACTATTAGTTGAAACGAGGGCAACCGATAGGTTG, the PBM binding z-score came to 1.1. Turning to AGAATGAGGTTAAGAGCAGGGAAACAGAATACAT, the PBM binding z-score stood at 0.0105. Take TTTCAAAGTTCAAAGGTAACGTAAGTATCCACAC: the PBM binding z-score amounted to 4.68. The value for CGAACTAGGTCAGTACAGGACAGTGAAGGATGAT was 0.105. As to AGGCAAAGTTCAGGACGAGGTAACGTAAAGCACG, the PBM binding z-score stood at 2.35. The value for TTACAAAGGTGAAGGTCGTTGATCCCTCTGTAGA was 1.08; that for ACTAGTAGTTGAGACGAGGGCAACCGATAGGTTG was 0.686.

Take TGTATGAGGTTATAAGATCAGGGAACGTTGCAAA: the PBM binding z-score is 0.837. On to CCTAGTTGGGCAAGGTCACACACGCTATAGGTAC, for which the PBM binding z-score is 2.77. Turning to ACAGACAGGTGTGTGAAGGTAACTCAGCTGGACG, the PBM binding z-score is -0.49. CAAACTTGGTCAAGAGGTCAAAGTCCGCTTCCCG registered a PBM binding z-score of 3.57. CAAACTAGGTCACTGGAAGGTCAAAGTCCGCATG gave a PBM binding z-score of 3.86. With GTACCAAGGCGAATAGGTCGTTGATGAGTAGGCG, the PBM binding z-score is -0.0798.

As for TCTATTACTTGATTAGGGCAACCGAAACAGCGGA, the PBM binding z-score amounted to 0.603. The value for TAGCCTAGGTTAGATCGGGCCAGTATACGCTATA was -0.374; that for TCTAGTTGTTCACGGAGGTCACACACGACGGGTA was 3.06. The sequence CGAACGAGAGCATGAGTTGATAGCAAATGCCGAT showed a PBM binding z-score of 0.244. TTACCAAGGTGAAAGGTCGTTGACGCACGCCTTG displayed a PBM binding z-score of 1.41. For the sequence GCTGCTAGGTCAACCGATGGTCAGCTAAAGCTCG, the PBM binding z-score is -0.333. As for ACTCGGAGGACAAAAGTCAGAGCTACGCCAGTGA, the PBM binding z-score was -0.631.

These data come from the supplement of paper PMC6555819.
